Screens: PubChem, Broad Institute
C diff HTS = C. difficile growth inhibitors, primary screen, HTS; AID 1259249, 2017; growth activity, negative = inhibition, % at 16 µg/mL (by protocol); Clostridium difficile clinical isolate growth, OD600, 24 h; active compounds read low; 0.25% of 86,000 active;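 active = mean growth activity at or below -80% and every replicate also at or below -80%; inconclusive = mean at or below -80% but some replicate above -80%; inactive = mean growth activity above -80%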;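 also: 0% = DMSO wells and -100% = levofloxacin 16 µg/mL wells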
Pf Dd2 growth = P. falciparum Dd2 growth inhibitors, primary screen, SYBR Green fluorescence, single dose replicates. 72 h; active compounds read low. activity change, % at 10 µM. 2.3% of 94,000 active. AID 1159554, 2015; in the data active = activity change below about -80%; inconclusive = no clear call, values can overlap the other calls
T cruzi growth-1 = T. cruzi intracellular proliferation inhibitors, primary screen, cell-based, beta-gal Tulahuen parasites, NIH3T3 host, luminescence. T. cruzi beta-gal in NIH3T3, GalScreen luminescence, 90 h. inhibition, % at 8.34 µM. 5.9% of 77,000 active;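 active = mean inhibition above about 93%, with at least 55% of replicates each passing it, limit read from the data, passing the limit was not always enough; inconclusive = only one of those two conditions holds; inactive = neither condition holds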
T cruzi growth-2 = T. cruzi intracellular proliferation inhibitors, confirmation, cell-based, NIH3T3 host, beta-gal parasite, luminescence, cherry-pick | T. cruzi beta-gal in NIH3T3, GalScreen luminescence, 90 h | shares compounds with T cruzi growth-1 | AID 651739, 2012 | inhibition, % at 8.35 µM | 72% of 5,600 active;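 active = mean replicate inhibition above about 95% and at least 55% of replicates individually reaching it, limit read from the data; inconclusive = only one of the two criteria is met; inactive = neither criterion is met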
T cruzi growth-3 = inhibitors of intracellular T. cruzi replication, confirmation, NIH3T3 host cells, beta-gal parasites, cherry-pick, set 2 | 21% of 5,600 active | T. cruzi beta-gal in NIH3T3, GalScreen luminescence, 90 h | inhibition, % at 2.09 µM | shares compounds with T cruzi growth-1;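 active = mean inhibition above about 95%, with at least 55% of replicates also reaching it, limit read from the data; inconclusive = meets just one of the two conditions; inactive = meets neither condition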;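 also: plate controls were neutral control median for no effect and positive control median for full effect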
NIH3T3 tox = cytotoxicity in mouse NIH/3T3 fibroblasts, confirmation, cytotoxicity control for T. cruzi proliferation inhibitor project, cell-based, cherry-pick, single point; shares compounds with T cruzi growth-1; NIH/3T3 viability, CellTiter-Glo ATP luminescence, 90 h; cytotoxicity (signal decrease), % at 8.35 µM; 14% of 5,600 active; AID 651742, 2012;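 active = mean signal decrease across replicates above about 35% based on untreated-well scatter, with enough replicates individually passing, limit read from the data; inconclusive = no rule stated though some were filed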;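 also: 0% = median of neutral control wells and 100% = median of positive control wells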
3T3 cytotox 2 = NIH/3T3 fibroblast cytotoxicity, confirmation, cytotoxicity control, cell-based, cherry-pick, single point, set 2 | inhibition, % at 24.9 µM | NIH/3T3 viability, CellTiter-Glo ATP luminescence, 90 h | AID 651744, 2012 | 56% of 5,600 active | shares compounds with T cruzi growth-1;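 active = mean loss of cell viability signal at or above a set limit, and enough replicates individually reaching it; inconclusive = meets only the mean limit or only the replicate share; inactive = meets neither condition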;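 also: 0% = median of neutral control wells and 100% = median of positive control wells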
Active calls of the source: *; ? = inconclusive; . = no result given. An excerpt weighted towards active compounds, which were near 6.7% of everything screened.

SMILES | C diff HTS | Pf Dd2 growth | T cruzi growth-1 | T cruzi growth-2 | T cruzi growth-3 | NIH3T3 tox | 3T3 cytotox 2
C[C@H](CO)N1C[C@H](C)[C@@H](CN(C)Cc2ccc(C(F)(F)F)cc2)Oc2ccc(NC(=O)Cc3cn(C)c4ccccc34)cc2C1=O | 1.4 | -21.9 | 118.2* | 106.7* | 12.7 | 6.0 | 14.0
C[C@@H]1CCCCO[C@@H](CN(C)Cc2ccc3c(c2)OCO3)[C@H](C)CN([C@H](C)CO)C(=O)c2cc(NC(=O)Nc3ccccc3)ccc2O1 | 14.4 | -78.6 | ? | 99.5* | 104.9* | 11.9 | 104.2*
C[C@@H]1CN([C@H](C)CO)C(=O)c2cccc(NC(=O)CCCCCC(=O)Nc3ccccc3N)c2O[C@H]1CN(C)C(=O)Nc1ccccc1 | 0.9 | -58.6 | . | . | . | . | .
C[C@H]1CN([C@@H](C)CO)C(=O)c2cccc(NC(=O)c3nc4ccccc4s3)c2O[C@@H]1CN(C)C(=O)Nc1ccccc1 | -5.3 | -25.9 | 26.9 | . | . | . | .
CC(=O)N(C)C[C@@H]1Oc2cc(C#CCC3CCCC3)ccc2S(=O)(=O)N([C@H](C)CO)C[C@H]1C | -6.1 | -37.3 | 35.0 | . | . | . | .
C[C@H]1CN([C@@H](C)CO)C(=O)c2c(c3ccccc3n2C)-c2ccccc2CO[C@@H]1CN(C)S(=O)(=O)c1ccc(C#N)cc1 | . | -72.7 | 55.7 | . | . | . | .
Cc1noc(C)c1S(=O)(=O)Nc1ccc2c(c1)CC(=O)N([C@@H](C)CO)C[C@@H](C)[C@@H](CN(C)S(=O)(=O)c1ccc(Cl)cc1)O2 | 5.7 | -25.9 | ? | 71.1 | 33.5 | 2.8 | 38.8*
O=C(NC1CCCC1)N1CCCCN2[C@@H](CO)[C@@H](c3ccc(-c4ccccc4)cc3)[C@@H]2C1 | 32.2 | -15.0 | ? | 98.4* | 57.0 | 13.0 | 102.8*
N#C[C@H]1[C@@H](c2ccc(-c3ccncc3)cc2)[C@@H](CO)N1C(=O)Cc1ccccc1 | 7.4 | -25.1 | ? | 103.5* | 8.3 | 29.1 | 43.7*
COCC(=O)N1C[C@@H]2[C@H](c3ccccc31)[C@@H](CO)N2C(=O)c1ccccc1F | 1.9 | 3.1 | 19.8 | . | . | . | .
CC(C)CC#Cc1ccc2c(c1)O[C@H](CN(C)Cc1cccc(F)c1)[C@H](C)CN([C@@H](C)CO)S2(=O)=O | 23.3 | -72.3 | 75.9 | . | . | . | .
CCN1[C@H](C(=O)Nc2nccs2)[C@@H](CO)[C@@H]2Cn3c(ccc(/C=C/c4ccccc4)c3=O)[C@@H]21 | 10.7 | -27.1 | . | . | . | . | .
C[C@H](CO)N1C[C@H](C)[C@@H](CN(C)S(=O)(=O)c2ccc(F)cc2)Oc2cc(C3=CCCCC3)ccc2S1(=O)=O | 12.8 | -69.4 | 114.0* | 101.8* | 98.9* | 37.9* | 64.3*
C[C@H](CO)N1C[C@H](C)[C@H](CN(C)Cc2ccc(-c3ccccc3)cc2)Oc2c(NC(=O)c3ccc(-c4nccs4)cc3)cccc2C1=O | 26.2 | -52.2 | 72.6 | . | . | . | .
COc1cccc(S(=O)(=O)N2CCCCN3[C@H](CO)[C@@H](c4ccc(C#CC(C)C)cc4)[C@H]3C2)c1 | 21.0 | -37.6 | 82.4 | . | . | . | .
O=C(CC1CC1)N1CC2(C1)[C@H](c1ccccc1)[C@@H](CO)N2C(=O)c1cccnc1 | -6.2 | -57.1 | . | . | . | . | .
N#C[C@H]1[C@@H](c2ccccc2-c2ccccc2)[C@@H](CO)N1C(=O)NC1CCCC1 | -12.6 | 12.6 | . | . | . | . | .
CC(C)C#Cc1ccc2c(c1)O[C@@H](CN(C)Cc1ccccn1)[C@@H](C)CN([C@H](C)CO)S2(=O)=O | 17.3 | -4.2 | 78.9 | . | . | . | .
CCCNC(=O)N1CC2(CN(C)C2)c2c(n(C)c3cc(OC)ccc23)[C@@H]1CO | -5.4 | 17.0 | . | . | . | . | .
C[C@H](O)C#Cc1ccc2c(c1)O[C@H](CN(C)Cc1ccc(-c3ccccc3)cc1)[C@H](C)CN([C@@H](C)CO)S2(=O)=O | 0.2 | 8.3 | 108.6* | 98.5* | 100.6* | 47.3* | 104.4*
C[C@@H]1CN([C@@H](C)CO)C(=O)c2ccccc2-c2ccccc2CO[C@@H]1CN(C)C(=O)Nc1cccc(Cl)c1Cl | -6.0 | -64.6 | . | . | . | . | .
C[C@@H]1CCCCO[C@@H](CN(C)S(=O)(=O)c2cccs2)[C@@H](C)CN([C@H](C)CO)C(=O)c2cc(NS(=O)(=O)c3ccccc3)ccc2O1 | -3.0 | -29.2 | -13.4 | . | . | . | .
C[C@H]1CN([C@@H](C)CO)S(=O)(=O)c2ccc(C#CC3CC3)cc2O[C@@H]1CN(C)Cc1ccccn1 | -10.6 | -46.2 | 109.0* | 91.0 | 71.0 | 27.1 | 79.9*
C[C@H](CO)N1C[C@H](C)[C@H](CN(C)Cc2ccc3c(c2)OCO3)OCCCC[C@H](C)Oc2ccc(NC(=O)Nc3ccc4c(c3)OCO4)cc2C1=O | . | -3.1 | . | . | . | . | .
C[C@H]1CCCCO[C@@H](CN(C)S(=O)(=O)c2ccc(Cl)cc2)[C@@H](C)CN([C@@H](C)CO)C(=O)c2cc(N(C)C)ccc2O1 | 0.1 | . | 54.4 | . | . | . | .
SMILES | C diff HTS | Pf Dd2 growth | T cruzi growth-1 | T cruzi growth-2 | T cruzi growth-3 | NIH3T3 tox | 3T3 cytotox 2
C[C@H]1CN([C@@H](C)CO)C(=O)c2cc(C#Cc3ccccn3)cnc2O[C@H]1CN(C)Cc1ccccc1 | -3.5 | -7.4 | 54.6 | . | . | . | .
COc1ccc(NC(=O)Nc2ccc3c(c2)C(=O)N([C@H](C)CO)C[C@H](C)[C@@H](CN(C)Cc2ccc(Cl)c(Cl)c2)OCCCC[C@@H](C)O3)cc1 | 0.5 | -0.8 | 122.2* | 112.7* | 100.4* | 2.2 | 9.2
COCC(=O)N(C)C[C@@H]1Oc2cc(-c3ccc(OC)cc3)ccc2S(=O)(=O)N([C@H](C)CO)C[C@H]1C | 0.7 | -4.0 | -5.8 | . | . | . | .
C[C@@H]1CN([C@H](C)CO)C(=O)c2cc(C#CCc3ccccc3)cnc2O[C@@H]1CN(C)CC1CCOCC1 | 1.3 | -56.5 | -130.0 | . | . | . | .
C[C@H](CO)N1C[C@H](C)[C@H](CN(C)C(=O)Nc2ccc3c(c2)OCO3)Oc2ccc(NC(=O)Cc3ccccc3)cc2CC1=O | -4.3 | -24.7 | -14.8 | . | . | . | .
C[C@@H]1CN([C@@H](C)CO)C(=O)c2cc(NS(=O)(=O)c3cccs3)ccc2O[C@@H](C)CCCCO[C@H]1CN(C)Cc1ccccc1 | 0.7 | -33.9 | . | . | . | . | .
N#Cc1cccc(-c2ccc([C@H]3[C@@H](CO)N4CCCCN(C(=O)Nc5ccccc5)C[C@@H]34)cc2)c1 | 7.2 | 22.4 | 111.2* | 108.4* | 71.0 | 20.8 | 16.4
C[C@H](CO)N1C[C@H](C)[C@H](CN(C)C(=O)Nc2ccc(F)cc2)Oc2cc(-c3cccc(C(=O)N(C)C)c3)ccc2S1(=O)=O | -0.5 | -53.6 | 17.6 | . | . | . | .
